# From the supplement of paper PMC11577813, “Eurasian spruce bark beetle detects lanierone using a highly expressed specialist odorant receptor, present in several functional sensillum types” (BMC Biology, 2024)
# ± gives the standard deviation of the averaged measurements.
# System: (4S)-cis-verbenol A-neuron OSN class
# Test: net action potential response of A-neuron (blank-subtracted) (spikes/s (Hz)); higher = stronger excitation
# Conditions: 10 µg on filter paper; neuron: A neuron (large spike amplitude)
# Description: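 Single sensillum recordings from antennal olfactory sensilla of live adult Ips typographus. Each compound was 10 µg in paraffin oil on filter paper, delivered as a 0.5 s puff. Net response = spikes in the first 0.5 s of response minus the 0.5 s pre-stimulus count, doubled to give Hz, with blank response subtracted. Values are for the large-spike A-neuron class of each of seven sensillum types that co-house the lanierone B-neuron; N = 1-4 sensilla, averaged.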
row,SMILES,net action potential response
1,CC/C=C/CCO,2.67 ± 7
2,CC(=O)c1ccccc1 [Acetophenone],0.667 ± 1.1
3,C=CC(O)CCCCC (racemic) [(±)-1-Octen-3-ol],2.67 ± 3.1
4,CC(=O)OCCc1ccccc1 [2-Phenethyl acetate],-2 ± 4
5,CC1=CC(=O)[C@@H]2C[C@H]1C2(C)C [(-)-Verbenone],24.7 ± 25
6,CCC/C=C/CO,2 ± 4
7,"CC1=CCC2C(C1)C2(C)C (single isomer, unassigned; (+)) [(+)-3-Carene]",3.33 ± 7
8,C=CC(=C)C[C@@H](O)CC(C)C (racemic) [(±)-Ipsenol],1.33 ± 4.2
9,CC1=CCC(=C(C)C)CC1 [Terpinolene],0 ± 3.5
10,CC/C=C\CCO,-0.667 ± 3.1
11,OCCc1ccccc1 [2-Phenylethanol],-2 ± 6.9
12,C[C@@H]1C(=O)C[C@H]2C[C@@H]1C2(C)C [(+)-Isopinocamphone],-0.667 ± 4.6
13,C=C(C)[C@@H]1CC=C(C)CC1 [(-)-Limonene],0.667 ± 8.1
14,C=C1CCC2CC1C2(C)C (stereo not drawn) [(-)-β-Pinene],-3 ± 4.2
